Screening results as filed in PubChem.
Sampled rows, rich in hits. Any-hit rate of the full collection: about 6.2%.
AHR act = activators of human aryl hydrocarbon receptor | AHR-responsive luciferase reporter cells, luminescence | activation, % at 5 µM | 2.5% of 320,000 active; in the data active = activation above about 47%
AI-2 QS modul = modulates the Vibrio harveyi AI-2 quorum sensing system. Vibrio harveyi JMH597 AI-2 luminescence/OD600 ratio, 9 h; stronger effect = lower value; strain lacks LuxN and CqsS sensors; 0 = neutral-control median. activity change, % at 7.5 µM. 0.4% of 300,000 active; in the data active = activity change below about -75%, passing the limit was not always enough;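 note: luminescence divided by OD600 gain over 9 h not by final OD600 alone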
Mot1-301 SUMO = inhibitors of SUMOylation pathway: yeast Mot1-301 growth rescue. growth rescue, % at 18.8 µM. S. cerevisiae Mot1-301 growth rescue, ATP luminescence, 38.5C; percent above DMSO median, 100 means doubled. AID 2716. 1% of 320,000 active;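 active = every valid replicate shows activation above 250% relative to neutral control wells; inactive = the rest, any valid replicate at or below 250%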
Cardio protect = modulators protecting cardiomyocytes from myocardial damage. H9c2 cardiomyocytes, H2O2 injury protection, ATPLite, 2 h. 0.63% of 360,000 active. AID 588492. protection from H2O2 cell death, % at 20 µM;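 active = compounds giving at least 50% protection of heart cells from peroxide-induced death in the single-dose screen, raw or plate-pattern-corrected value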
NTR1 ag = NTR1 (human) agonism | P30989 | NTR1-U2OS beta-arrestin-GFP spot imaging, agonist mode | activation, % at 20 µM | 0.17% of 330,000 active | AID 493036;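 active = activation at or above 40% of the spot to cytoplasm intensity ratio, with at least 20 cells analyzed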
Target sequence (P30989 whole entry, looked up): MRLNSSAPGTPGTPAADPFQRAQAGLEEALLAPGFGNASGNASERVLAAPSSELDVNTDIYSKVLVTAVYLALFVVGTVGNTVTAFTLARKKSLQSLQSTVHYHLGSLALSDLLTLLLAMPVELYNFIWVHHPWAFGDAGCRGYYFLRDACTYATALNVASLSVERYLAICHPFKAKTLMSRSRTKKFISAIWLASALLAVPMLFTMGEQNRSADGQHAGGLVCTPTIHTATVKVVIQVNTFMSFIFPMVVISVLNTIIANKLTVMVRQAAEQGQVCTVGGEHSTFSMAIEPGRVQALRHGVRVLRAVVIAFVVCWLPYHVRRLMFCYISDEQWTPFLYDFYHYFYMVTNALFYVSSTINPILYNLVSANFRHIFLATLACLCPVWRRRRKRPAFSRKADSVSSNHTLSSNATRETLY
NR3A LBD binder = modulators (binders) of human NR3A ligand-binding domain. NR3A LBD differential scanning fluorimetry, Tm shift; 0% = protein alone, 100% = glycine-bound protein. Tm shift relative to glycine control, % at 25 µM. 2.5% of 340,000 active;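 active = melting temperature shift of at least 10% of the positive control shift, at one fixed dose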
Mot1 SUMO dose = inhibits SUMO pathway, affecting Mot1-301 yeast growth. shares compounds with Mot1-301 SUMO. 2,300 tested, under 10 active. S. cerevisiae Mot1-301 galactose growth, ATP luminescence, 24 h; -100 = growth of slx-deleted rescue strain. growth activity, percent, % at 42 µM;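 active = Signal drops as the depositor expects, and the fitted half-maximal dose is no more than ten times the top valid tested dose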;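 note: more negative values mean stronger growth rescue toward the control strain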
Numbers stand for hits; n = inactive; x = not tested or not shown; + = active, no number.

SMILES | AHR act | AI-2 QS modul | Mot1-301 SUMO | Cardio protect | NTR1 ag | NR3A LBD binder | Mot1 SUMO dose
COCCNC(=S)N(C)[C@H]1C[C@H]2c3cc(Oc4ccccc4C)ccc3CCN2C(=O)[C@H]1[C@H](C)O | x | x | x | n | x | x | x
C=CCNC(=O)c1cc(-c2cccnc2)nc2ccccc12 | n | n | 441.3 | n | n | n | n
CCN1C(=O)N(C)[C@@H](c2ccccc2)C(C(=O)OC)=C1C | n | n | 948.4 | n | n | n | n
CC1NC(=O)c2cccnc2-n2c1nc1ccccc1c2=O (stereo not given) | x | x | x | n | x | x | x
O=C(Nc1ccc(F)cc1F)N1CCCN(c2ccc(C(F)(F)F)cn2)CC1 | n | n | 548.0 | n | n | n | n
COc1ccc(N2CCN(c3ccc4nnc(CCC(=O)Nc5ccc(C)cc5)n4n3)CC2)cc1 | n | n | n | n | n | n | x
O=C(CN1C(=O)c2ccccc2C1=O)Nc1ccccc1 | n | n | n | n | n | n | x
CCC(=O)Nc1ccc(NC(=O)CSc2nnnn2C2CCCC2)cc1C | x | n | x | n | n | n | x
CC(=O)c1ccc2noc(-c3ccc(F)cc3)c2c1 | n | n | + | n | n | n | n
O=C(Cc1ccccc1)Nc1nc2ccccc2[nH]1 | n | n | n | n | n | n | x
C=C(C)CNC(=O)C1CCC(=O)N(CCCc2ccccc2)C1 (stereo not given) | n | n | n | n | x | n | x
O=C(COC(=O)c1cncc(Br)c1)NCC12CC3CC(CC(C3)C1)C2 | x | x | x | n | n | n | x
O=C(O)C1CCCCC1C(=O)Nc1ccc(S(=O)(=O)N2CCCC2)cc1 (stereo not given) | n | n | 447 | n | n | n | n
CCOc1ccccc1CN1CCN(Cc2ccon2)CC1CCO (stereo not given) | n | n | 816.7 | n | n | n | n
O=S(=O)(c1ccccc1)N1CCN(c2nc3ccccc3s2)CC1 | n | n | 453 | n | n | n | n
CCOC(=O)c1cc2sc(C)cc2n1CC(=O)Nc1ccc2c(c1)OCCO2 | n | n | 784 | n | n | n | n
COc1ccc(OCC(=O)Nc2cc3c(cc2C(=O)O)OCCCO3)cc1 | n | n | n | n | n | n | x
Cc1cc(NC(=O)CCC(=O)N(c2cccnc2)C(C(=O)NC2CCCC2)c2ccccc2)no1 (stereo not given) | n | n | + | n | n | n | n
Cc1cc(C(=O)OCC(=O)Nc2ccccc2C(F)(F)F)on1 | n | x | n | n | n | n | x
CN(C)C(=O)CNC(=O)C1CCCCC1 | n | n | + | n | n | n | n
CC1(C)C2CC=C(/C=N/NC(=S)Nc3cccnc3)C1C2 (stereo not given) | 65 | n | 745 | n | n | n | n
CCCc1nc2sc3c(c2c(=O)n1NC(=O)c1ccco1)CC(C)(C)OC3 | n | n | n | n | n | n | x
COCCNC(=O)C1(C)CCCN(C(=O)c2ccc(C(=O)OC)cc2)C1 (stereo not given) | x | x | x | n | x | x | x
O=C1C(=O)N(CCN2CCOCC2)C(c2ccccc2F)/C1=C(\O)c1ccc(S(=O)(=O)N2CCOCC2)cc1 (stereo not given) | n | n | n | n | n | n | x
CC(=O)c1ccc(OCc2nnn(CC(=O)O)c2-c2ccccc2)cc1 | x | x | x | n | x | x | x
SMILES | AHR act | AI-2 QS modul | Mot1-301 SUMO | Cardio protect | NTR1 ag | NR3A LBD binder | Mot1 SUMO dose
CCN1CCN(CC(=O)Nc2cccc(C)c2C)C(=O)C1=O | n | n | 518.4 | n | n | n | n
O=S(=O)(c1ccccc1)[C@@]1(c2ccc(Br)cc2)C[C@@H]2ON=C(c3ccccc3)[C@@H]2C1 | n | n | n | n | n | n | x
Cc1ccc(CNC(=O)c2ccc(N3CCC4(CC3)CC(c3ccccc3)=NO4)c(NC(=O)c3ccc(Cl)c([N+](=O)[O-])c3)c2)cc1 | n | n | n | n | n | n | x
O=C(CCc1c[nH]c2ccccc12)N1CCN(S(=O)(=O)c2ccc(F)cc2)CC1 | x | x | x | n | n | n | x
C=CCCC(=O)N1C[C@H]2CON(C)[C@H]2C[C@H]1c1ccc(Br)cc1 | x | x | x | n | x | x | x
Cc1c(C(=O)N2CCCC2)c(S(=O)(=O)Nc2cccc(Br)c2)c(C)n1C | n | n | 709 | n | n | n | n
COc1ccc(-c2coc3c(C(=O)Nc4cccnc4)cccc23)c(C)c1 | x | x | x | n | x | x | x
O=C(c1cn(-c2ccccc2)nc1-c1cccs1)N1CCOCC1 | n | n | + | n | n | n | n
Cc1noc(C)c1S(=O)(=O)N1CCCC(C(=O)NCC2CCCO2)C1 (stereo not given) | n | n | + | n | n | n | n
CCOC(=O)C1=Nc2ccccc2C1=[N+]=[N-] | 66.2 | n | 366.1 | 72.0 | n | n | n
Cc1ccc(C(=O)NCCCNC(=O)c2ccc(C)nc2)cc1 | n | n | 424 | n | n | n | n
CCCN(C(=O)COc1ccc(C(C)=O)cc1OC)C1CCS(=O)(=O)C1 (stereo not given) | n | x | n | n | n | n | x
CN(C(=O)c1ccncc1)c1nnc(-c2cnccn2)s1 | n | n | 365 | n | n | n | n
Cc1cccc(Nc2nc(OCC#N)nc(N(C)C)n2)c1 | n | n | n | n | n | n | x
O=C(COc1ncnc2c(Cl)cc(Cl)cc12)NCCC1=CCCCC1 | n | n | 420 | n | n | n | n
Cc1ccc(SCCNC(=O)CN2C(=O)c3ccccc3S2(=O)=O)cc1 | n | n | 398 | n | n | n | n
COc1ccc(-c2cn3cc(C)ccc3n2)cc1F | n | n | n | n | n | n | x
COc1ccc(C(=O)NC(=S)Nc2ccc(CN3CCCCC3)cc2)cc1Cl | n | n | 636 | n | n | n | n
O=C(CSc1nc2ccccc2s1)CSc1nc2ccccc2s1 | n | n | n | n | n | n | x
CCCNc1nc2nc3ccccn3c(=O)c2cc1C(=O)NCCN1CCOCC1 | n | n | n | n | n | n | x
CCOC(=O)N1CCN(C(=O)CNC(=O)c2nn(-c3ccc(OC)c(OC)c3)c(=O)c3ccccc23)CC1 | n | n | 497 | n | n | n | n
CC1(C(=O)Nc2cccc(-n3cnnn3)c2)Cc2ccccc2C(=O)O1 (stereo not given) | n | x | 408 | n | n | n | n
C/C(=N\NC(=O)c1ccn(C)n1)c1cccc(NC(=O)c2ccc(C)s2)c1 | n | n | n | n | n | n | x
COC(=O)C1=C(C(=O)OC)C(C(=O)OC)C(C(=O)OC)C(C(=O)OC)(C(=O)OC)C(C(=O)OC)=C1C(=O)OC (stereo not given) | x | x | x | n | x | n | x
CCOC(=O)N1CCC(Nc2nc3ccccc3n3nnnc23)CC1 | n | n | 889 | n | n | n | n
CC(C)c1nc(SCC(=O)NCC2CCCO2)c2c(=O)n(C)c(=O)n(C)c2n1 (stereo not given) | n | n | n | n | n | n | x
Cc1ccccc1P(=O)(CO)c1ccccc1C | n | n | 413.9 | n | n | n | n
CN(c1cccc(F)c1)c1cc2c(c3c1ccn3C)C1CCC2O1 (stereo not given) | x | x | x | n | x | x | x
